# Measured values reported in PubChem BioAssay AID588689 (Southern Research Specialized Biocontainment Screening …, 2011).
# Out of some 340,000 compounds screened, about 1,000 (0.29%) were called active. No stated cut-off is given here; in the data, inconclusive means inhibition above about 29% without an active follow-up result; inactive means below that. Only a sample is shown. Results with a measured potency or affinity are listed apart.
# Molecular target: Genome polyprotein (Dengue virus type 2 (strain 16681-PDK53)) (UniProt P29991)
# Sequence (P29991 whole entry, looked up): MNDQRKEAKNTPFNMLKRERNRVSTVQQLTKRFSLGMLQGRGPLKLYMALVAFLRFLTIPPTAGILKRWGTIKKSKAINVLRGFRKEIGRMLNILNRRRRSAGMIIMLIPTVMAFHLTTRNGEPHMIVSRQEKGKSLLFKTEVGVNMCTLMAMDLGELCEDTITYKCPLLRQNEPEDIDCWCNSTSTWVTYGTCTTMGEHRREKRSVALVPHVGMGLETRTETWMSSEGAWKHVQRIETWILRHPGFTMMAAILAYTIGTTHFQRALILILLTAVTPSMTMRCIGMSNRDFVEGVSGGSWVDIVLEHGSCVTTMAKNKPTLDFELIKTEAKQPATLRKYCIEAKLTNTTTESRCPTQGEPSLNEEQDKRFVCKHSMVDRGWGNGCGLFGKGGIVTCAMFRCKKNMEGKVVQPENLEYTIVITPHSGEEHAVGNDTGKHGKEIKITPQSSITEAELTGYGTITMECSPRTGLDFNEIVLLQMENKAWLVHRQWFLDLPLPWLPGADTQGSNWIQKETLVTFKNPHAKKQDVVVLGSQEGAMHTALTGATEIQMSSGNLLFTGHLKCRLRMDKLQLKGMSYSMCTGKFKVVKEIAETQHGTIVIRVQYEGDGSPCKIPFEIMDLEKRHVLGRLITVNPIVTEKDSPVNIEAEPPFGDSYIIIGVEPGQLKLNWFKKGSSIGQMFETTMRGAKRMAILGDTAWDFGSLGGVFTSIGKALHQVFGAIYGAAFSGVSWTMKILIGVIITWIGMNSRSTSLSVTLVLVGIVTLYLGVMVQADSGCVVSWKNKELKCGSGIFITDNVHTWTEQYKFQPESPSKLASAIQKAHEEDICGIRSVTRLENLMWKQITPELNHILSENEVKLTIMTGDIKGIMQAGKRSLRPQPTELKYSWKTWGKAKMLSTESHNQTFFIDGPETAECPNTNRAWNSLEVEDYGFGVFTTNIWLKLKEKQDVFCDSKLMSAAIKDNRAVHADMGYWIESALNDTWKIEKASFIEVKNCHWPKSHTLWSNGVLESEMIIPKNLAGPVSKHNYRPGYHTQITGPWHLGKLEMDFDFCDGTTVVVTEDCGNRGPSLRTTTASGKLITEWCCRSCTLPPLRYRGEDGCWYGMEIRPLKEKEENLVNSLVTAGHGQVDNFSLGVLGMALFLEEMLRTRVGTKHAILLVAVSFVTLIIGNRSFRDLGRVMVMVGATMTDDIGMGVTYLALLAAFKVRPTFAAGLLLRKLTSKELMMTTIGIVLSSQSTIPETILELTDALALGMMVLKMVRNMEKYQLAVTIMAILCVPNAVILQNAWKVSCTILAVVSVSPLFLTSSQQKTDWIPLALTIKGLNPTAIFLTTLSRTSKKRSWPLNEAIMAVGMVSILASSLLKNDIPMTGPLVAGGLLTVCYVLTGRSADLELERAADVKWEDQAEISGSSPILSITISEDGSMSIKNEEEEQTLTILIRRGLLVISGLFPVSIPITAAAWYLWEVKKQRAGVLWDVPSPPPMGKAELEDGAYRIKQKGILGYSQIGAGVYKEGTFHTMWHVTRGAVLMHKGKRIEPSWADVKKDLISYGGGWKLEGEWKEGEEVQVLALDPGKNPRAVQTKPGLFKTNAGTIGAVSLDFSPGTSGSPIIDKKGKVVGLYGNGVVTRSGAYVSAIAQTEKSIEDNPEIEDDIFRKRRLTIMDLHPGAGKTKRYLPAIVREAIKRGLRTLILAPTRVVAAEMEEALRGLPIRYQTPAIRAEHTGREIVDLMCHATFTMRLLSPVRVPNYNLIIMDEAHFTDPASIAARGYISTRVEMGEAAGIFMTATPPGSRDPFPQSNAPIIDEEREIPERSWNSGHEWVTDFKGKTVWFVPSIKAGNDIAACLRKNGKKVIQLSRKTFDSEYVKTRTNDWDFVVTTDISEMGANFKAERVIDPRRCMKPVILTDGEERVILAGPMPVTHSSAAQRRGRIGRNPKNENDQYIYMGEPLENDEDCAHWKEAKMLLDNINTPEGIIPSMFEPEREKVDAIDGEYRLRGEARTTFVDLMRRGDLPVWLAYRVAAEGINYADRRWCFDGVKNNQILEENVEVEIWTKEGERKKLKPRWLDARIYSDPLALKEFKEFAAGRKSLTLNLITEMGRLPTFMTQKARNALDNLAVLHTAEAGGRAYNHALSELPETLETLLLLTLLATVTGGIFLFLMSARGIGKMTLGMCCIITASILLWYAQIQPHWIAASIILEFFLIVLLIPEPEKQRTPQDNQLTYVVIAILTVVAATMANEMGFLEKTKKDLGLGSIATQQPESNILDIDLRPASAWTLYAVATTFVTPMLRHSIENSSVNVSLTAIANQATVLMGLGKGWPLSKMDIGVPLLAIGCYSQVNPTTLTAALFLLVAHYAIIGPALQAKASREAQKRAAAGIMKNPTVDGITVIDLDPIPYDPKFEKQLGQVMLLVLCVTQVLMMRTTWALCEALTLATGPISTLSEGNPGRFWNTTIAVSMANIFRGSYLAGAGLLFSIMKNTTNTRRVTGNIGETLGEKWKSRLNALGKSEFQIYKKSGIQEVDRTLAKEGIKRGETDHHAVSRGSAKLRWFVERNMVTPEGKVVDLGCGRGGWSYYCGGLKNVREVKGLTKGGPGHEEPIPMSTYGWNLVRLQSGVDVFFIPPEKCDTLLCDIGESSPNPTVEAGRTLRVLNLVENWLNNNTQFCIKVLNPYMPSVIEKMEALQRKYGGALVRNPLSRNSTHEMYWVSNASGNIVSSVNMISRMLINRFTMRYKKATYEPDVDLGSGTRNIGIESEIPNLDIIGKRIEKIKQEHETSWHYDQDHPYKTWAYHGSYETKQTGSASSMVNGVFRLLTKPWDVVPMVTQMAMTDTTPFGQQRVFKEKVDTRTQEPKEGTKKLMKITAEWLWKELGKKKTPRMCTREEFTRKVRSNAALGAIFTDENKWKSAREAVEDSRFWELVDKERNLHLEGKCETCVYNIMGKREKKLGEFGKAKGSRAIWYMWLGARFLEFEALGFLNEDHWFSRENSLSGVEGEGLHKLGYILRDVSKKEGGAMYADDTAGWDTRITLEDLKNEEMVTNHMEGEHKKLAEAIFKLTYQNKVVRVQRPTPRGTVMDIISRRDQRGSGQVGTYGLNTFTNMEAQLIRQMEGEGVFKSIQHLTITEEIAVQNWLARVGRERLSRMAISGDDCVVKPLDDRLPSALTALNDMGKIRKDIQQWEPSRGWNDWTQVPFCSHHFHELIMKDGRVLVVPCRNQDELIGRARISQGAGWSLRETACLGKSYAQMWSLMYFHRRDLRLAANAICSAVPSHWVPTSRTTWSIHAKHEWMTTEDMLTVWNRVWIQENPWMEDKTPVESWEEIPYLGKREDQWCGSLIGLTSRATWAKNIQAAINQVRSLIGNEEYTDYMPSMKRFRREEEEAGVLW
# Experiment: Dengue-2 NS5 methyltransferase inhibitors, primary screen, biochemical, confirmation dose response (AID 588689)
# Settings: Dengue-2 NS5 methyltransferase capping enzyme assay, at 25 µM, stronger effect = higher value
SMILES,inhibition,inhibition (measured here: pilot screen replicate inhibition) [%]
CC(C)(C)C(=O)CSc1nc2c(c(-c3cccs3)c1C#N)CCC2,-8.9% (inactive),–
CN1CCc2nc(SC(C(=O)O)c3ccccc3)c(C#N)c(-c3cccs3)c2C1 (stereo unspecified),23.2% (inactive),–
Cc1ccc(CNC(=O)CCS(=O)(=O)c2ccc(Br)cc2)cc1,-2.71% (inactive),–
Cc1nc2ccccc2c(=O)n1NC(=O)c1ccc(C(C)(C)C)cc1,-7.84% (inactive),–
O=C(O)CC(NC(=O)C12CC3CC(CC(C3)C1)C2)c1cccc([N+](=O)[O-])c1 (stereo unspecified),4.1% (inactive),–
CCN=C1S/C(=C\c2ccc(-c3cccc(C(=O)O)c3)o2)C(=O)N1CC,0.91% (inactive),–
O=C(O)c1cccc(-c2ccc(/C=C3/SC(=Nc4ccccc4)N(Cc4cccnc4)C3=O)o2)c1,3.26% (inactive),–
COc1ccc(C(=O)CN2C(=O)NC3(CCCc4ccccc43)C2=O)cc1 (stereo unspecified),-6.6% (inactive),–
O=C(O)Cn1c(CC(=O)N2CCCC2)nc2ccccc21,2.7% (inactive),–
CCOC(=O)c1cc(-c2ccc(/C=C3/C(=O)NC(=O)C(C#N)=C3C)o2)ccc1Cl,44.5% (inactive),–
O=[N+]([O-])c1ccccc1-c1ccc(/C=N/n2cnnc2)o1,1.62% (inactive),–
N#C/C(=C\c1ccc(-c2ccccc2[N+](=O)[O-])o1)C(N)=O,-6.96% (inactive),–
O=C(O)/C(=C\c1ccc(-c2ccccc2[N+](=O)[O-])o1)c1ccccc1,25.4% (inactive),–
N#C/C(=C/c1ccc(-c2ccccc2[N+](=O)[O-])o1)C(N)=O,-17.5% (inactive),–
CC1=C(C#N)C(=O)NC(=O)/C1=C\c1ccc(-c2ccc(C)cc2[N+](=O)[O-])o1,23.7% (inactive),–
CCN1C(=O)[C@H]2[C@@H](c3ccc(C)cc3)N3C(=O)N(c4cccc(Cl)c4)C(=O)[C@@]3(Cc3ccccc3)[C@H]2C1=O,0% (inactive),–
NC(=O)CSc1oc(-c2ccc(F)cc2)nc1S(=O)(=O)c1ccccc1,-9.82% (inactive),–
Cc1ccccc1NC(=O)C1CCC(=O)N1 (stereo unspecified),-6.11% (inactive),–
O=C(CNC(=O)c1cccc(S(=O)(=O)N2CCc3ccccc32)c1)Nc1ccccc1Br,2.25% (inactive),–
CSc1ccc(/C=N/Nc2ccc(Cl)c(C(=O)O)c2)cc1,-1.45% (inactive),–
O=C(O)c1cc(N/N=C/c2ccncc2)ccc1Cl,-3.81% (inactive),–
COC(=O)C1SCC2C(=O)N(Cc3ccc(F)cc3)CC(=O)N21 (stereo unspecified),-5.39% (inactive),–
Cn1c(SCC(=O)Nc2ccc3nc(SCC(=O)N4CCCC4)sc3c2)nnc1-c1ccc(N)cc1,9.65% (inactive),–
O=c1c2ccccc2nc(SCc2cc([N+](=O)[O-])cc3c2OCOC3)n1-c1ccccc1,-2.94% (inactive),–
COc1ccc(OC)c(NC(=O)Nc2cccnc2)c1,1.62% (inactive),–
Cc1cc(C)c(NC(=O)CN2C(=O)NC3(CCCCC3)C2=O)c(Cl)c1,-4.81% (inactive),–
CCCn1nc(NS(=O)(=O)c2cccc3nonc23)c2cc3ccccc3nc21,0.45% (inactive),–
CCCCn1nc(NS(=O)(=O)c2cccc3nonc23)c2cc3cccc(C)c3nc21,27.8% (inactive),–

SMILES,inhibition,inhibition (measured here: pilot screen replicate inhibition) [%]
COc1ccc(S(=O)(=O)NCC2CCCN(C(=O)CSC)C2)cc1 (stereo unspecified),-2.61% (inactive),0.01
C=CCN(C(=O)Cc1cccs1)c1nc(-c2ccc(S(C)(=O)=O)cc2)cs1,-10.3% (inactive),–
Cc1[nH][nH]c(=O)c1C(c1ccc(-c2ccccc2C(=O)O)o1)c1c(C)[nH][nH]c1=O,39% (inactive),–
Cc1[nH][nH]c(=O)c1C(c1ccc(-c2cccc(C(=O)O)c2)o1)c1c(C)[nH][nH]c1=O,21.1% (inactive),–
Cc1cc(S(=O)(=O)N2CCCOC2CNC(=O)C(=O)NCCc2ccco2)ccc1F (stereo unspecified),0.64% (inactive),–
COc1ccccc1OCCNC(=O)C(CCSC)NS(=O)(=O)c1ccccc1F (stereo unspecified),-7.2% (inactive),–
CC(Oc1ccccc1)C(=O)NNS(=O)(=O)c1ccc([N+](=O)[O-])cc1 (stereo unspecified),-1.92% (inactive),–
COc1ccc(-n2c(SCC(=O)Nc3cc(C)on3)nc3ccc(O)cc3c2=O)cc1OC,-6.42% (inactive),–
O=C1NC(=S)N/C1=C/c1cccc([N+](=O)[O-])c1,1.48% (inactive),–
O=[N+]([O-])c1cccc(/C=N/N=C\c2ccccc2)c1,-0.78% (inactive),–
O=C(O)c1cc(NCc2c(F)cccc2Cl)ccc1N1CCOCC1,-2.05% (inactive),–
NS(=O)(=O)c1ccc(NCc2c(F)cccc2Cl)cc1,4.17% (inactive),–
CN1CCC(=NNC(=O)c2ccco2)CC1,17.7% (inactive),–
Cc1ccccc1C(=O)NC(=S)Nc1ccc2[nH]c(=O)[nH]c2c1,-1.8% (inactive),–
C[C@H](CO)N1C[C@H](C)[C@@H](CN(C)S(=O)(=O)c2ccc(F)cc2)Oc2ccc(NS(=O)(=O)c3ccccc3)cc2C1=O,0.4% (inactive),–
CC1=CC(=Nc2c(C)n(C)n(-c3ccccc3)c2=O)C=C(C)C1=O,2.89% (inactive),–
CCC(C)C1=CC(=Nc2c(C)n(C)n(-c3ccccc3)c2=O)C=C(C(C)CC)C1=O (stereo unspecified),4.41% (inactive),–
Cc1c(N=C2C(=O)Nc3ccccc32)c(=O)n(-c2ccccc2)n1C,2.78% (inactive),–
Cc1c(N=c2scc(-c3ccccc3)n2C)c(=O)n(-c2ccccc2)n1C,-7.91% (inactive),–
CCC1CCCCN1C(=O)COc1ccc(S(=O)(=O)N2CCOCC2)cc1Cl (stereo unspecified),-7.51% (inactive),–
CCOC(=O)c1c(-c2ccccc2)oc2ccc(OCC(=O)O)cc12,-1.55% (inactive),–
CC1CCCCC1NC(=O)c1nnc(Cc2ccc(Cl)cc2)o1 (stereo unspecified),-2.17% (inactive),–
Cc1cc(-n2c(C)cc(C(=O)CSc3nncn3C(C)C)c2C)no1,-1.44% (inactive),–
COC(=O)c1ccc([C@H](NC(=O)c2ccco2)[C@]2(C)C[C@H]2C2CCCCC2)cc1,-7.21% (inactive),–
COc1ccc(C(=O)c2ccc(N3CCN(C(=O)c4ccc(F)cc4)CC3)c(F)c2)cc1Br,4.82% (inactive),–
O=C1Oc2ccccc2C(=O)/C1=C\N1CCN(c2ccccc2)CC1,-8.28% (inactive),–
Cc1ccccc1/C=C1\Oc2ccccc2C1=O,1.3% (inactive),–
